CBFb RUNX1 block: inhibitors of human CBF-beta and RUNX1 interaction; AlphaScreen CBFb-His/RUNX1-biotin binding, biochemical; 230,000 tested, under 10 active; Q01196+Q13951; Potency, µM (series often up to 59.8 µM), without a hit: at the highest dose activity, negative = inhibition, most hits filed as inhibitors; AID 1477; also: % of control where 0% means no effect
Target sequence (Q01196 whole entry, looked up): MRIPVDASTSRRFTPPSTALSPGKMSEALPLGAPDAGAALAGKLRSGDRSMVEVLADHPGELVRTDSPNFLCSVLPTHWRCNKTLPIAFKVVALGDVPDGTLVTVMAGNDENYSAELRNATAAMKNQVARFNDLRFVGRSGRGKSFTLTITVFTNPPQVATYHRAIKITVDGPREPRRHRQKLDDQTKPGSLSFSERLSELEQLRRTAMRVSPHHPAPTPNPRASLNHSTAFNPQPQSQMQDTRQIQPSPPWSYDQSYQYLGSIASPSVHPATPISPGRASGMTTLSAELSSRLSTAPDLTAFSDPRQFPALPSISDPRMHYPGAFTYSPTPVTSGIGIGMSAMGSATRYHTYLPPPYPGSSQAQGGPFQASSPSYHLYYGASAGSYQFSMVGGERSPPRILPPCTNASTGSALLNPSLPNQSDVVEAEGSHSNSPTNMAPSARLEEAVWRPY
Target sequence (Q13951 whole entry, looked up): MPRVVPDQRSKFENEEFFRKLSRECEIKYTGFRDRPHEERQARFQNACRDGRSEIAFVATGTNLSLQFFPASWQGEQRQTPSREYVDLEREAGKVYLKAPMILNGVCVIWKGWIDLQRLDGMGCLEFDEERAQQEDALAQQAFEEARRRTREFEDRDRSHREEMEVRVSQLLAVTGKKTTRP
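Proteins preincubated together for 20 min at RT before compound addition; 15 min later, nickel and streptavidin beads were added and left 90 min prior to AlphaScreen measurement.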
Integrin act MD: integrin-mediated muscular dystrophy alleviation activation | alpha7betagal myoblasts, beta-gal FDG fluorescence, 48 h | Potency, µM (series often up to 38.3 µM), for inactives: top-dose activation, most hits filed as activators | 350,000 compounds, 0.064% hits | AID 624291;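 also: potency is read from the fitted curve at half-maximal effect; 100% = response of the positive control SU9516; nearly all actives have a fitted effect of over 60% in size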
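alpha7betagal+/- myoblasts (passage 13, 250/well) treated 48 h at 37C with compounds at 1:260 dilution of DMSO stock. Lysed, then beta-galactosidase activity read as FDG fluorescence (ex 480/em 540) after 30 min, with pre-read for autofluorescence.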
N370S GC: N370S glucocerebrosidase modulation, Gaucher chaperone candidate; Potency, µM (series often up to 59.4 µM), without a hit: at the top dose activity change, negative = inhibition, usual class: inhibitors; P04062; 330,000 compounds, 0.092% hits; N370S GC spleen homogenate, 4MU-glucoside fluorescence;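 also: potency is read from the fitted curve at half-maximal effect; 0% = full enzyme activity and -100% = no enzyme basal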
GRP78 ERSR act: induces the endoplasmic reticulum stress response in human glioma cells. Potency, µM, for inactives: at the highest dose activation, actives largely listed as activators. AID 602332. U87-MG GRP78 promoter luciferase reporter, 16 h. 420,000 compounds, 0.02% hits; also: potency is read from the fitted curve at half-maximal effect; series mostly up to about 76 µM; % of control where 0% means no effect; nearly all actives have a fitted effect of over 35% in size
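ERSR induction read as luciferase luminescence (Bright-Glo, 10 min at room temperature) in stably transfected human U87-MG glioma cells exposed to compounds for 16 h, using GRP78 as sensor.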
ClpP mod: qHTS Assay for Activators of ClpP; AID 651965, 2013; Potency, µM (series often up to 57.5 µM), without a hit: at the highest dose activity change, negative = active; purified B. subtilis ClpP, FRET peptide cleavage, 20 min; 340,000 compounds, 1.9% hits; ATP-dependent Clp protease proteolytic subunit (Bacillus subtilis (strain 168)), P80244; active = well fitted falling curve with a large enough effect; inconclusive = small, poorly fitted or top-dose-only effect; inactive = no such curve, though single readings can be large or run the other way; also: potency is read from the fitted curve at half-maximal effect; the source files actives as falling curves though it sought activators and does not explain the sign; nearly all actives have a fitted effect of over 65% in size
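FRET quenching reversal measured ClpP activation: 10 microg/mL B. subtilis ClpP at pH 8 with the FRET-FV decapeptide, read at 430 nm after 320 nm excitation. The 20-min minus 0-min signal was scaled between DMSO/no-enzyme wells and ADEP (5.8 microM final).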
Anesthetic bind: binds horse apoferritin like a general anesthetic; apoferritin/1-aminoanthracene competitive binding, fluorescence; Potency, µM (highest dose often 77.5 µM), inactives show at the highest dose activity change, negative = displacement, actives largely listed as inhibitors; 350,000 compounds, 0.074% hits; also: potency is read from the fitted curve at half-maximal effect; % is scaled to controls: 0 for no effect and ±100 for the full control effect; nearly all actives have a fitted effect of over 20% in size
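Steps: apoferritin (10 uM) was premixed with half-saturated 1-AMA in PBS, compounds were pin-transferred, plates stood 10 min at room temperature, fluorescence was read at 380/535 nm, and curves were fitted with a Hill equation.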
Starred values were filed as active, the others as inactive; [ ] = remark or other dose. This is one part of a sample in which hits are shown more often than they occur. Unless noted, calls follow the shape of the dose curve; as a rule, active = well fitted curve in the direction sought with a large enough effect; inconclusive = small, poorly fitted or top-dose-only effect, or another doubt; inactive = no such curve, though single readings can be large; an effect the other way counts as inactive or inconclusive.

COc1cccc(C(=O)Nc2ccc(-c3nc4ccccc4o3)c(O)c2)c1 was read as CBFb RUNX1 block -29%, Integrin act MD -15%, N370S GC 9%, GRP78 ERSR act inconclusive, ClpP mod 28µM* and Anesthetic bind 45%.
COC(=O)Cn1c(=NC(=O)c2cccc(OC)c2)sc2cc(OC)ccc21 was read as CBFb RUNX1 block 11%, Integrin act MD 11%, N370S GC 2%, GRP78 ERSR act 6%, ClpP mod 25µM* and Anesthetic bind 1%.
`C=C1C=C(C(F)F)n2ncc(C(=O)N3CCCCC3)c2N1` gave GRP78 ERSR act -3% and ClpP mod -2%.
`COc1ccc2cc3cc(C(=O)NCc4ccc5c(c4)OCO5)oc3nc2c1` gave CBFb RUNX1 block -16%, Integrin act MD -7%, N370S GC -10%, GRP78 ERSR act 2%, ClpP mod 14µM* and Anesthetic bind -18%.
Screening C=CCn1c(-c2cccs2)nc2ccccc21 returned CBFb RUNX1 block 6%, Integrin act MD -5%, N370S GC 1%, GRP78 ERSR act 0%, ClpP mod 2.8µM* and Anesthetic bind -19%.
COC(=O)c1cc2c(ccn2-c2ccc(F)cc2)n1Cc1ccc(OC(C)=O)cc1 was read as CBFb RUNX1 block -3%, Integrin act MD -43%, N370S GC 6%, GRP78 ERSR act 0%, ClpP mod 28µM* and Anesthetic bind 3%.
For c1ccc2c(c1)ncn2Cc1nnc2sc(-c3ccc4c(c3)OCO4)nn12 the results were CBFb RUNX1 block -1%, Integrin act MD -2%, N370S GC 9%, GRP78 ERSR act -4%, ClpP mod 28µM* and Anesthetic bind inconclusive.
O=C1Nc2ccccc2/C1=C/C(=O)c1cccs1 was read as CBFb RUNX1 block 2%, Integrin act MD -45%, N370S GC 24%, GRP78 ERSR act -13%, ClpP mod 32µM* and Anesthetic bind inconclusive.
Screening COC(=O)c1[nH]c2ccc(C)cc2c1NC(=O)CN1CCN(Cc2ccccc2)CC1 returned CBFb RUNX1 block -2%, Integrin act MD -14%, N370S GC 2%, GRP78 ERSR act -6%, ClpP mod 14µM* and Anesthetic bind -17%.
Screening Cc1ccc(C(=O)Nc2ccc3c(c2)C(=O)N(CC2CCCO2)C3=O)cc1 (stereo not drawn) returned Integrin act MD 4%, N370S GC 0%, GRP78 ERSR act 0%, ClpP mod 0% and Anesthetic bind 1%.
Screening Cc1cc(N2CCN(Cc3cn(C)nc3-c3cccc(Cl)c3)CC2)cc(C)n1 returned CBFb RUNX1 block 2%, Integrin act MD -69%, N370S GC -14%, GRP78 ERSR act -6% and Anesthetic bind -13%.
For O=S(=O)(Nc1cc(O)cc2cccnc12)c1ccc(Cl)s1 the results were CBFb RUNX1 block inconclusive, N370S GC -5% and Anesthetic bind inconclusive.
Screening CCOc1ccc(CC(=O)N2CCc3cc(OC)c(OC)cc3C2COc2ccc3c(C)cc(=O)oc3c2)cc1 (stereo not drawn) returned GRP78 ERSR act -3%, ClpP mod 12% and Anesthetic bind inconclusive.
For COc1cccc(CN2CCCC(c3nc(C)ncc3-c3ccc(F)cc3)C2)c1OC (stereo not drawn) the results were GRP78 ERSR act -6%.
`CCCCc1nc(NCC2CCCO2)c(C#N)c2c1COC(C)(C)C2` (stereo not drawn) gave CBFb RUNX1 block 1%, Integrin act MD 32%, N370S GC 3%, GRP78 ERSR act 0%, ClpP mod 7.9µM* and Anesthetic bind 1%.
For Cc1ccc2nc(SCC(=O)N3CCC(C)CC3)nc(=O)n2c1 the results were Integrin act MD -1%, N370S GC 4%, GRP78 ERSR act -2% and ClpP mod -10%.
COc1cccc(-c2nc3cc4c(cc3cc2CN(C(=O)c2csc(C)n2)C2CC2)CCC4)c1OC was read as GRP78 ERSR act -3%.
